Counter-ions that a name gives are not always drawn. ± gives the standard deviation of the averaged measurements. In all, about 3,100 compounds were measured (“mean cytoplasmic OPP incorporation (global translation) relative to DMSO”: median about 100, lowest 2% from about 56 on). Only a selection was taken, and the lowest values are over-represented in it overall.

The test system of this assay is U2OS. The assay is described as follows: mean cytoplasmic OPP incorporation (global translation) relative to DMSO (% of DMSO); higher = more protein synthesis. The settings on record: 10 µM; 24 h. How it is done:
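Primary image-based screen in U2OS cells: compounds at 10 uM for 24 h, then a 1 h o-propargyl-puromycin (OPP) pulse, click labelling, and high-throughput microscopy. Mean cytoplasmic OPP intensity and nuclei count were normalised to DMSO wells within each plate (DMSO = 100) and averaged over triplicate plates.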
In the case of `CCCC(CCC)C(=O)NO` [Valproic acid hydroxamate], the “mean cytoplasmic OPP incorporation” value is 110.
With `CCOc1ccccc1OCC1CNCCO1` (stereo not drawn) [Viloxazine hydrochloride], the “mean cytoplasmic OPP incorporation” value stood at 87.8.
Consider `Cc1cnc(NC(=O)Nc2cc(Br)c(C)cc2OC[C@@H]2CNCCO2)cn1`, for which the “mean cytoplasmic OPP incorporation” value was 45.6.
Under `COc1cc(OC)c(NC(=O)Nc2cc(C)on2)cc1Cl` stands 103; under `CC(=O)OCCN1C(=O)c2c(C)nc3ccc(S(=O)(=O)N4CCOCC4)cc3c2C1=O` [Ivachtin], 105.
Then `CCOC(=O)C1=CN(Cc2ccccc2)C=C(C(=O)OCC)C1c1ccccc1`, with 99.2; and `Nc1ncn(C2CC(O)C(CO)O2)c(=O)n1` (stereo not drawn) [5-Aza-2-deoxycytidine], with 94.5.
Then `CCCn1c(=O)c2[nH]c(-c3ccccc3)nc2n(CCC)c1=O` [1,3-Dipropyl-8-phenylxanthine], with 99.1; and `CCCn1c(=O)c(C)cn2nc(N)nc12`, with 104.
On to `CCCC[C@@H](C=O)NC(=O)OC(C)(C)C`, for which the “mean cytoplasmic OPP incorporation” value is 101.
Then `CC1=C(/C=C/C(C)=C/C=C/C(C)=C/C(=O)O)C(C)(C)CCC1O` (stereo not drawn) [4-Hydroxyretinoic acid], with 101; and `COC(=O)[C@]12CCC(C)(C)C[C@H]1[C@H]1C(=O)C=C3[C@@]4(C)C=C(C#N)C(=O)C(C)(C)[C@@H]4CC[C@@]3(C)[C@]1(C)CC2` [Bardoxolone Methyl], with 25.6; and `N[C@@H](Cc1cc(I)c(Oc2ccc(O)cc2)c(I)c1)C(=O)O` [3,5-Diiodo-L-thyronine], with 103.
Turning to `CC(C)[C@H](C(=O)Nc1ccc(C(=O)NO)cc1)c1ccccc1`, the “mean cytoplasmic OPP incorporation” value worked out at 53.
Then `CC(=O)Nc1ccccc1` [Acetanilide (Antifebrin)], with 102.
Under `CCN(CC)Cc1ccc2cc(COC(=O)Nc3ccc(C(=O)NO)cc3)ccc2c1` [ITF2357 (Givinostat)] stands 104; under `COc1ccc(CN2C(=O)C(=O)c3cc(OC(F)(F)F)ccc32)cc1`, 102; under `CC(C)Oc1ccc2c(=O)c3cc(C(=O)O)ccc3oc2c1`, 102.
Then `O=[N+]([O-])c1ccccc1S(=O)(=O)NCC1CCC(CNCC2CCc3ccccc3C2)CC1` (stereo not drawn) [NTNCB hydrochloride], with 114; and `CC(C)NCCN(C(C)C)S(=O)(=O)c1ccc(Cl)cc1Cl`, with 95.9; and `O=C1c2c(O)ccc(O)c2C(=O)c2c(NCCNCCO)ccc(NCCNCCO)c21` [Mitoxantrone dihydrochloride], with 20.9.
As for `C[N+](C)([O-])CCNc1ccc(NCC[N+](C)(C)[O-])c2c1C(=O)c1c(O)ccc(O)c1C2=O` [Banoxantrone dihydrochloride], the “mean cytoplasmic OPP incorporation” value turned out to be 87.9.
On to `O=C1c2ccccc2C(=O)c2c(NCCc3ccc(O)cc3)ccc(NCCc3ccc(O)cc3)c21`, for which the “mean cytoplasmic OPP incorporation” value came out at 120.
As for `CC(C)SC(=N)N` [S-Isopropylisothiourea hydrobromide], the “mean cytoplasmic OPP incorporation” value worked out at 102.
Then `CCCS(=O)(=O)c1nc(NC2CC2)cc(-c2ccc3c(ccn3C3CC(C)(C)NC(C)(C)C3)c2)n1`, with 21.1.
Regarding `C=C1C(=O)O[C@@H](CCC)[C@@H]1C(=O)O` [Butyrolactone 3], the “mean cytoplasmic OPP incorporation” value was found to be 100.
Take `C[C@H](NC(=O)[C@@H]1CCCN1C(=O)[C@@H]1CCCN1C(=O)[C@@H](O)[C@H](N)Cc1ccccc1)C(N)=O` [Apstatin]: the “mean cytoplasmic OPP incorporation” value was 101.
Regarding `CCC[C@H](NC(=O)/C(C#N)=C/c1cccc(Br)n1)c1ccccc1`, the “mean cytoplasmic OPP incorporation” value is 27.2.
For the compound `C[C@H](NC(=O)/C(C#N)=C/c1cccc(Br)n1)c1ccccc1`, the “mean cytoplasmic OPP incorporation” value was 56.2 ± 5.9.
Under `C[C@H](NC(=O)/C(C#N)=C/c1ccc(O)c(O)c1)c1ccccc1` [Tyrphostin B44, (+) enantiomer] stands 96; under `O=C(c1ccc(Cl)cc1Cl)n1nnc2ccccc21`, 111.
Take `CCCc1cc(C)[nH]c(=O)c1CNC(=O)c1cc(-c2ccnc(N3CCN(C)CC3)c2)cc2c1cnn2C(C)C`: the “mean cytoplasmic OPP incorporation” value amounted to 112.
Then `O=C(/C=C/c1cccc(S(=O)(=O)Nc2ccccc2)c1)NO` [Belinostat (PXD101)], with 65.5.
Then `Cc1[nH]c2ccccc2c1CCNCc1ccc(/C=C/C(=O)NO)cc1` [Panobinostat], with 51.6; and `CC(=O)NCCc1c(Cc2ccccc2)[nH]c2ccccc12` [Luzindole], with 103; and `CCCCCCCCCCCCCCCC(=O)C1=C(O)[C@@H](CO)OC1=O`, with 104.
Then `N[C@H](C(=O)O)[C@H](OCc1ccccc1)C(=O)O` (racemic), with 103; and `CCS(=O)(=O)c1cccc(-c2cc(C(=O)NC3CCN(C)CC3)c(C)c3[nH]c4ncc(C)cc4c23)c1`, with 46.8; and `COc1cc(C(=O)NC(=S)Nc2cccc(NC(=O)c3ccccc3)c2)cc(OC)c1OC`, with 117.
On to `CN(C)c1nc(N)c(C(=O)Nc2cccnc2)nc1Cl` [ACDPP hydrochloride], for which the “mean cytoplasmic OPP incorporation” value is 97.2.
Then `CN1CCC(c2c(O)cc(O)c3c(=O)cc(-c4ccccc4Cl)oc23)C(O)C1` (stereo not drawn) [Flavopiridol (Alvocidib) HCl], with 58.4; and `Cc1cc2c(cc1C1(c3ccc(C(=O)O)cn3)CC1)C(C)(C)CCC2(C)C`, with 109; and `COc1cc(NC(C)CCCN)c2ncccc2c1` (stereo not drawn) [Primaquine diphosphate], with 36.1.
Then `C/C(=N\NC(=O)C1C(=O)NCC1c1ccccc1)c1cccc(Br)c1` (stereo not drawn), with 102; and `O=C(O)c1cc(O)ccc1O` [Gentisic acid], with 101.
As to `CC(=O)N[C@@H](CSCC=C(C)CCC=C(C)CCC=C(C)C)C(=O)O` [Acetyl-S-farnesyl-L-cysteine], the “mean cytoplasmic OPP incorporation” value was 123.
Then `OCC1OC(n2cnc3c(NC4CCCC4)nc(Cl)nc32)C(O)C1O` (stereo not drawn) [2-Chloro-N6-cyclopentyladenosine], with 116; and `CCCCCS(=O)(=O)CCCCCCCCCCn1c(-c2ccc(O)cc2)c(C)c2cc(O)ccc21`, with 104.
Under `O=C(CCCN1C(=O)c2cccc3cccc(c23)C1=O)NO` [Nullscript] stands 97.6.
Under `CCN(CCN(C)C)C(=O)CNCc1cc(C(N)=O)ccn1` stands 96.2; under `O=c1[nH]nc(Sc2ncc([N+](=O)[O-])s2)n1-c1ccc2c(c1)OCCO2`, 39.7 ± 16.
`O=C1NCCN1c1ncc([N+](=O)[O-])s1` [Niridazole]: the “mean cytoplasmic OPP incorporation” value amounted to 94.7.
Under `C[C@H](CCC(=O)NCCS(=O)(=O)O)[C@H]1CC[C@H]2[C@@H]3CC[C@@H]4C[C@H](O)CC[C@]4(C)[C@H]3C[C@H](O)[C@]12C` [Taurodeoxycholic acid] stands 99.3.
Under `O=C(NCCCN1CCC2(CC1)OCc1ccccc12)[C@H]1CCCN1Cc1ccccc1` stands 108; under `CCCCC[C@H](O)/C=C/[C@@H]1[C@H]2C/C(=C/CCCC(=O)O)C[C@H]2C[C@H]1O` [Carbacyclin], 101; under `Nc1nc(NCCc2ccc(O)cc2)nc2nc(-c3ccco3)nn12`, 99.2.
Under `Cc1cc(C)c(N(Cc2ccccc2)S(=O)(=O)c2ccc(OCCNC(=O)c3cc4ccccc4o3)cc2)c(C(=O)NO)c1` stands 103; under `CN(C)Cc1c(C(=O)NCCOc2ccc(C(=O)NO)cc2)oc2ccccc12`, 56; under `COc1cc(C(=O)NCc2ccc(OCCN(C)C)cc2)cc(OC)c1OC` [Trimethobenzamide hydrochloride], 102.
Take `O=C(O)COc1ccc(OCCNC[C@H](O)COc2ccccc2)cc1` [ICI 215,001 hydrochloride]: the “mean cytoplasmic OPP incorporation” value was determined as 100.
In the case of `CCCCn1c(=O)c2[nH]c(C34CC5CC(CC3C5)C4)nc2n(CCCO)c1=O`, the “mean cytoplasmic OPP incorporation” value turned out to be 117.
Then `CCC(CC)[C@H](NC(C)=O)[C@@H]1[C@H](O)[C@@H](C(=O)O)C[C@H]1NC(=N)N` [Peramivir  Trihydrate], with 99.4; and `c1ccc2sc(N3CCN(Cc4ccc5c(c4)OCO5)CC3)nc2c1` [2-[1-(4-Piperonyl)piperazinyl]benzothiazole], with 105.
Under `Cc1cc(/C=C/c2ccc3cc(N(C)C)ccc3[n+]2C)c(C)n1-c1ccccc1` [Pyrvinium pamoate] stands 22; under `CNCCCCOc1ccccc1Cc1ccccc1` [Bifemelane hydrochloride], 107; under `O=Cc1c2[nH]c3ccccc3c2cc2[nH]c3ccccc3c12` [6-Formylindolo [3,2-B] carbazole], 92.9.
Then `COc1ccc(C(=O)NCc2ccc(OCCN(C)C)cc2)cc1OC` [Itopride], with 89.3; and `COc1ccc2[nH]cc(CCNC(C)=O)c2c1` [Melatonin], with 103 ± 4.6; and `COc1ccc(OC)c(C(O)CNC(=O)CN)c1` (stereo not drawn) [Midodrine hydrochloride], with 48.8.
Turning to `CC(C)[C@H](N)C(=O)N[C@H](C(=O)N[C@H](C(=O)O)C(C)C)C(C)C`, the “mean cytoplasmic OPP incorporation” value was 114.
Then `O=C(/C=C/C#Cc1cccc(NS(=O)(=O)c2ccccc2)c1)NO` [Oxamflatin], with 105; and `COc1cccc2c1C(=O)c1c(O)c3c(c(O)c1C2=O)C[C@@](O)(C(C)=O)C[C@@H]3O[C@H]1C[C@H](N)[C@H](O)[C@H](C)O1` [Daunorubicin hydrochloride], with 40.7.
Then `COc1cccc2c1C(=O)c1c(O)c3c(c(O)c1C2=O)C[C@@](O)(C(=O)CO)C[C@@H]3O[C@H]1C[C@H](N)[C@H](O)[C@H](C)O1` [Doxorubicin (Adriamycin)], with 67.1; and `COc1cccc2c1C(=O)c1c(O)c3c(c(O)c1C2=O)C[C@@](O)(C(=O)CO)C[C@@H]3O[C@H]1C[C@H](N)[C@@H](O)[C@H](C)O1` [Epirubicin HCl], with 59.5.
Consider `COc1cccc2c1C(=O)c1c(O)c3c(c(O)c1C2=O)C[C@@](O)(C(=O)CO)C[C@@H]3O[C@H]1C[C@H](N)[C@H](O)[C@H](C)O1` [Doxorubicin hydrochloride], for which the “mean cytoplasmic OPP incorporation” value stood at 54.8 ± 17.
Then `CC(=O)[C@]1(O)Cc2c(O)c3c(c(O)c2[C@@H](O[C@H]2C[C@H](N)[C@H](O)[C@H](C)O2)C1)C(=O)c1ccccc1C3=O` [Idarubicin HCl], with 60.3.
Under `COc1cccc2c1C(=O)c1c(O)c3c(c(O)c1C2=O)C[C@@](O)(C(C)=O)C[C@@H]3O[C@H]1C[C@H](N)[C@H](O)[C@H](C)O1` [Daunorubicin HCl (Daunomycin HCl)] stands 59.9; under `COc1cccc2c1C(=O)c1c(O)c3c(c(O)c1C2=O)C[C@@](O)(C(=O)CO)C[C@@H]3O[C@H]1C[C@H](N)[C@H](O[C@@H]2CCCCO2)[C@H](C)O1` [Pirarubicin], 59.9.

For the origin of these results see the supplement of paper PMC8183993.
